Compound activity (PubChem)
ELG1 genotoxic – genotoxicity induction in ELG1-luciferase HEK293T cells; AID 504466; Potency, µM (doses to about 46 µM), inactives show at the highest dose activity change, positive = activation, most hits filed as activators; HEK293T ELG1-luciferase reporter, luminescence, 16 h; hit rate 1.3% among 330,000; further: % of control where 0% means no effect; nearly all actives have a fitted effect of over 60% in size
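Screening used a luciferase reporter fused to human ELG1 in HEK293T cells. Luminescence was read on a CCD plate imager after 16 hr exposure and 30 min ONE-Glo incubation.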
Rab9 promoter act – Rab9 promoter activation; Huh7 Rab9 promoter-luciferase reporter, luminescence, 24 h; Potency, µM (top dose mostly 9.22 µM), for the others: at the highest dose activation, negative = inhibition, actives largely listed as activators; hit rate 2.8% among 320,000; further: % of control where 0% means no effect; nearly all actives have a fitted effect of over 60% in size
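Luminescence read-out: Huh7 cells stably expressing Rab9-luciferase, treated 24 h with compound at 37 °C, then lysed with luciferase reagent for 10 min at ambient before reading.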
FLuc counter – counter-screen for miR-21 project: firefly luciferase inhibitors or activators. P08659. purified FLuc, Km substrates, luminescence inhibition. Potency, µM (highest dose often 57.5 µM), for the others: top-dose activity change, negative = inhibition, most hits filed as inhibitors. hit rate 6.9% among 360,000. AID 588342;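 further: plate controls were vehicle for no effect and reference inhibitor for full effect; nearly all actives have a fitted effect of over 55% in size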
Target sequence (P08659 whole entry, looked up): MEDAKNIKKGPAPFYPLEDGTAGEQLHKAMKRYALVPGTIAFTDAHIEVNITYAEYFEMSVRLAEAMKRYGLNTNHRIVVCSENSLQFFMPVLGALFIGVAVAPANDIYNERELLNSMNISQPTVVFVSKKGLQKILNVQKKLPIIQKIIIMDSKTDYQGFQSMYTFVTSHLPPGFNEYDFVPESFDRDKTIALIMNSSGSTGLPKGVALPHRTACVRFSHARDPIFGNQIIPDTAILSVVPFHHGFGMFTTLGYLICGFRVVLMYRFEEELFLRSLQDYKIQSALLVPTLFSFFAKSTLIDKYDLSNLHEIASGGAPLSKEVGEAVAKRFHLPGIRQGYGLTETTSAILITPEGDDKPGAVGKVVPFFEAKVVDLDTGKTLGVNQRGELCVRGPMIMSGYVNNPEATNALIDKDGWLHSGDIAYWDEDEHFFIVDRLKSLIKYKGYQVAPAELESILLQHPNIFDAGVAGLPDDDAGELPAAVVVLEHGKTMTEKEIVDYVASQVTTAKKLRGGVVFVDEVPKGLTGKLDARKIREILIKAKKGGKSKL
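Biochemical qHTS of compounds, final roughly 60 µM downward over six points, against 10 nM purified firefly luciferase using Km concentrations of substrates (10 uM D-luciferin, 10 uM ATP) in Tris acetate pH 7.5 buffer; luminescence output.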
NPC1 prom act – activates the NPC1 promoter | Huh7 NPC1 promoter luciferase reporter, 24 h | Potency, µM (doses to about 9.22 µM), for inactives: at the highest dose activation, actives largely listed as activators | hit rate 2.4% among 320,000; further: % of control where 0% means no effect; nearly all actives have a fitted effect of over 60% in size
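In 1536-well qHTS, Huh7 cells harboring an NPC1 promoter–luciferase construct received compound for 24 h; activation was quantified by luminescence following luciferase reagent addition.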
SMN2 splice enh – SMN2 splice variant enhancement; HEK293 SMN2-luciferase splicing reporter, luminescence, 30-36 h; Potency, µM (series often up to 46.1 µM), for inactives: at the highest dose activity change, positive = activation, hits mostly activators; hit rate 2.8% among 210,000; AID 1458; further: % of control where 0% means no effect; nearly all actives have a fitted effect of over 55% in size
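HEK293 cells carry an SMN2 […]–luciferase reporter in which exon 7 inclusion puts luciferase in frame. Cells were plated 10-12 h before compound addition, then incubated 30-36 h at 37C. ONE-Glo luminescence was read; sodium butyrate at 4.5 mM final served as control.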
* = called active by the depositor; ? = inconclusive; . = not tested or not shown; [ ] = dose if it differs, or a comment. Shown are actives, neighbours in structure and some others; about 7.4% of the full set was active somewhere. The call rests on the fitted dose curve; in most records, active means well fitted curve in the direction sought with a large enough effect; inconclusive means small, poorly fitted or top-dose-only effect, or another doubt; inactive means no such curve, though single readings can be large; an effect the other way counts as inactive or inconclusive. Potency means the concentration at half of the fitted maximal effect.

SMILES | ELG1 genotoxic | Rab9 promoter act | FLuc counter | NPC1 prom act | SMN2 splice enh
O=C(Nc1ccc(Br)cn1)c1cccc(C(=O)Nc2ccc(Br)cn2)c1 | 21µM* | 0.56µM* | 3µM* | 2µM* | .
Oc1ccc2ccccc2c1C=Nc1ccc(N2CCOCC2)cc1 | -5% | 11% | 6µM* | 1% | 26%
CCOC(=O)c1sc(NC(=O)c2cccnc2)nc1C | ? | 25% | 15µM* | 16% | -2%
O=C(Nc1ccc(CN2CCOCC2)cc1)c1cccc(F)c1 | 16µM* | 2.8µM* | 9.5µM* | 2.8µM* | 13µM*
O=C1NC(=Nc2ccccc2)S/C1=C\c1cccn1-c1ccccc1 | ? | 24% | 11µM* | -1% | ?
COc1ccccc1CN1C(=O)CN(C2CCCCCC2)C(=O)C1c1ccc(C)cc1 (stereo not drawn) | . | . | -3% | . | .
Cc1ccc(Nc2nc(CSc3nnc(-c4ccccc4)n3C)cs2)cc1 | ? | ? | 1.2µM* | ? | ?
CCN(c1ccccc1)S(=O)(=O)c1ccc(NC(=O)c2cc(=O)c3cc(C)ccc3o2)cc1 | . | . | 0% | . | -4%
CC(C)(C)c1ccc(/C=C/C(=O)N2CCN(c3ncccn3)CC2)cc1 | -3% | -3% | 24µM* | -3% | -4%
CN(CC1CCCCO1)C(=O)c1cc(COc2ccc(F)cc2Cl)on1 (stereo not drawn) | -2% | 2.8µM* | ? | ? | .
COc1ccccc1N1CCN(C(=O)c2ccc3c(c2)N(Cc2cc(C)ccc2C)C(=O)c2ccccc2S3(=O)=O)CC1 | . | . | -1% | . | -11%
C/C(=C\C(=O)c1cccnc1)Nc1ccc(O)cc1 | 16µM* | ? | 17µM* | ? | 27%
Cc1cc(C(=O)CSc2n[nH]c(N)n2)c(C)n1-c1ccccc1 | 4.5µM* | ? | 6µM* | 2.5µM* | 11µM*
Cc1cc2sc(C)[n+](CCCOS(=O)(=O)O)c2cc1C | . | . | . | . | -6%[9.22 µM]
Cc1ccc(SCCc2cc[n+](CC(=O)c3ccccc3)cc2)cc1 | ? | ? | 19µM* | 29% | .
Cc1[nH]c2ccc(C(=O)N3CCN(c4ccccc4F)CC3)cc2c1C | . | . | -15% | . | .
CN(C)CCNC(=S)Nc1ccc(-c2nc3ccccc3[nH]2)cc1 | 18% | 1.6µM* | 9.5µM* | 2.2µM* | 11µM*
COc1ccc(-c2csc(NC(=O)c3ccccc3F)n2)cc1 | 8% | 5% | ? | 1% | .
O=C(CSc1ncn(-c2ccccc2)n1)Nc1nc2c(s1)CCCC2 | ? | -9% | -24% | 2% | ?
Cc1cc2nc3[nH]c4c(Cl)cc(Cl)cc4c3nc2cc1C | . | . | . | . | 2%[9.22 µM]
O=C(CN1CCOCC1)NCCNC(=O)CN1CCOCC1 | -1% | -2% | -1% | -2% | 13µM*
COc1cc(NC(=O)c2ccc3c(c2)OCCO3)ccc1NC(=O)c1cccs1 | 2% | 18% | 5.4µM* | 18% | 20%
O=C(COc1ccc(Br)cc1Cl)NC1CCCCC1 | ? | 1.4µM* | 3µM* | 2.8µM* | ?
COc1ccccc1N=c1scc(-c2ccc(S(=O)(=O)N3CCCC3)cc2)n1C | . | . | -8% | . | -29%
CCN1CCN(C(=O)c2ccc3c(c2)N(Cc2cc(C)ccc2C)C(=O)c2ccccc2S3=O)CC1 (stereo not drawn) | . | . | -4% | . | 6%
SMILES | ELG1 genotoxic | Rab9 promoter act | FLuc counter | NPC1 prom act | SMN2 splice enh
O=C(CCCOc1ccc(Cl)cc1)N1CCCCC1 | 21µM* | 3.5µM* | -26% | 27% | .
N/C(=N\O)c1cn([C@@H]2O[C@@H](CO)[C@H](O)[C@@H]2O)c2ncnc(NO)c12 | . | . | . | . | 0%[9.22 µM]
CCCCCc1ccc(-c2ccc(/C=C/C(N)=O)cc2)nc1 | 16% | ? | 4.8µM* | ? | -1%
N#C/C(=C\c1ccco1)c1nc2ccccc2s1 | 7.3µM* | ? | 1.7µM* | 29% | 11µM*
COc1nc(Cl)nc(Cl)c1Cl (tested in a mixture with another compound) | . | . | . | . | -2%[9.22 µM]
Cc1c(Cl)cccc1Nc1ccccc1C(=O)O | -2% | -2% | 17µM* | -5% | -2%
COc1ccc(C)cc1NC(=O)C1CCCN(S(=O)(=O)c2ccc3c(c2)oc(=O)n3C)C1 (stereo not drawn) | . | . | 0% | . | 1%
C[C@H]1[C@H](O)[C@@H](C)C=CC=CC=CC=CC=CC=CC=C[C@H](O[C@@H]2O[C@@H](C)[C@H](O)[C@@H](N)[C@@H]2O)C[C@@H]2O[C@](O)(C[C@@H](O)C[C@@H](O)[C@@H](O)CC[C@@H](O)C[C@@H](O)CC(=O)O[C@H]1C)C[C@H](O)[C@H]2C(=O)O | . | . | . | . | -4%[9.22 µM]
COc1cccc(-c2nnc(SCC(=O)N(C)c3ccccc3)o2)c1 | . | . | -11% | . | .
CCn1cnc2cc(NCc3ccc(N(C)C)cc3)ccc21 | ? | -3% | ? | 0% | -18%
CCOC(=O)c1sc(=NC(=O)c2ccc(Cl)s2)n(C)c1C | 1.2µM* | ? | 0.67µM* | ? | 7.9µM*
COc1ccc(C(=O)/C=C2/C(=O)Nc3ccccc32)cc1OC | 7% | -1% | -14% | -1% | .
CC(=O)Nc1cccc(NC(=O)c2ccco2)c1 | -1% | 0% | -11% | 0% | 22%
Nc1cccn2c(-c3ccc(Cl)c(Cl)c3)cnc12 | ? | 3.2µM* | 3µM* | ? | 3.5µM*
O=C(CSCc1ccccc1)N/N=C/c1ccccc1OCc1ccccc1 | -6% | 13% | -15% | 4% | .
CCCOc1ccc(C(=O)Nc2ccc(S(=O)(=O)Nc3onc(C)c3C)cc2)cc1 | 17% | 2% | 8.5µM* | 3% | -24%
O=C(Nc1nc2ccccc2[nH]1)c1cc2ccccc2o1 | 2.3µM* | 1.1µM* | 1.3µM* | 2.2µM* | 4.5µM*
CC(=O)Nc1ccc(NC(=O)CSc2ccc(-c3ccc4c(c3)OCO4)nn2)cc1 | ? | 24% | -19% | 26% | ?
O=C(CSCc1cnn(-c2ccccc2)c1-n1cccc1)NCc1cccc(Cl)c1 | . | . | 0% | . | .
O=C(NCc1ccccc1)c1csc(-c2cccnc2)n1 | -16% | 1% | -2% | 12% | .
Cc1cccc2nc(CSc3nc4ccccc4o3)cn12 | 13% | 20% | 15µM* | 1% | -2%
CNS(=O)(=O)c1cn(CC(=O)Nc2ccc(OC)cc2OC)cc1S(=O)(=O)NC | . | . | -2% | . | .
COc1ccc(/C=C(\CC(=O)O)c2nc3ccccc3o2)cc1 | 16µM* | ? | 9.5µM* | 2% | 30%
O=C(Nc1ccc(F)cc1)Nc1ccc2c(c1)OCO2 | 1% | -5% | 3% | 8% | .
C=CCN1c2ccccc2[C@]23C[C@@H](C(=O)OC)N(S(=O)(=O)CCCC)C2=NC(C(=O)OC)=C(C(=O)OC)[C@H]13 | . | . | . | . | -6%[9.22 µM]
O=C(Nc1ccc(/C=C/c2nc3ccccc3o2)cc1)c1cccc(C(F)(F)F)c1 | ? | ? | ? | 28% | .
Cc1ccc2nc(NC(=O)CN3C(=O)NC4(CCCCC4)C3=O)sc2c1 | -2% | 12% | 5.4µM* | 1% | .
